Source: PubChem BioAssay AID504462 (Sanford-Burnham Center for Chemical Genomics, 2011)
The campaign covered roughly 340,000 compounds. About 1,700 (0.5%) were called active. The full list was thinned out, with actives kept by preference. A number with no mark means an inactive call. Cut-off read from the data, not from the text of the source: active = inhibition above about 40%; inactive = the rest.

biological target: Cysteine protease ATG4B (Homo sapiens) (UniProt Q9Y4P1); experiment: blockers of ATG4B cysteine protease activity – biochemical, fluorescence, uHTS, primary screen (AID 504462); settings: ATG4B cleavage of LC3-PLA2, NBD-HPC fluorescence, 1 h; at 8.33 µM; active compounds read high
Sequence (Q9Y4P1 whole entry, looked up): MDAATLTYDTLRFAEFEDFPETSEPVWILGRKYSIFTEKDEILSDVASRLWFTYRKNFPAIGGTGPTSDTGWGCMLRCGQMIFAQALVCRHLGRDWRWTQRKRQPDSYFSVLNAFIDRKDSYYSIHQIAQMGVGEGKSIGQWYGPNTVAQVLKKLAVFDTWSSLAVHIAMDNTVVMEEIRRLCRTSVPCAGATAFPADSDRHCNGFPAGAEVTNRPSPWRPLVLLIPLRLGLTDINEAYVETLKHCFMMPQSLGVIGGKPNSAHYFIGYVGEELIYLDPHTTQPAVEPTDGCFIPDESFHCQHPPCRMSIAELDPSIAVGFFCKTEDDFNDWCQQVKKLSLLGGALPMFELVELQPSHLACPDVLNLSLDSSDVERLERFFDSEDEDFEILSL

For `COc1ccc(Br)cc1C(=O)NC(=S)Nc1cc(-c2nc3ccccc3[nH]2)ccc1C`, the inhibition was 65% (active).
`C#CCOCCOCCOCCNc1nc(N2CCN(C(=O)CCCCCCCCCCNC(=O)[C@H]([C@@H](C)CC)n3cc(CCCCN=C(N)N)nn3)CC2)nc(N2CCN(C(=O)CCCCCCCCCCNC(=O)[C@H](CO)n3cc(CCCSC)nn3)CC2)n1` was tested, and the inhibition was 41.9% (active).
In the case of `O=C1N=C(N2CCc3ccccc3C2)S/C1=C\c1ccc(O)cc1`, the inhibition was 67.7% (active).
In the case of `CCCc1nc2c(c(=O)c3ccccc3n2C)c(=O)n1C1CCCCCC1`, the inhibition was 41.3% (active).
`CCN1CCN(c2c(Cl)cccc2NC(=O)c2ccc(Br)o2)CC1` was tested, and the inhibition was 56.4% (active).

First: COc1ccc(Br)cc1C(=O)Nc1cccc(C)c1C
Second: COc1cc2ccccc2cc1C(=O)Nc1ccccc1C
The inhibition of the first is higher: 7.75% for the first, -2.98% for the second.

Compared with `CN1C(C)(C)CC(NC(=O)CCC(=O)NC2CC(C)(C)N(C)C(C)(C)C2)CC1(C)C`, `CC1CCN(Cc2nc3c(c(=O)n(C)c(=O)n3C)n2CCc2ccccc2)CC1` is lower in inhibition: -1.23% for the first, -1.37% for the second.

Going from `C#CCOCCOCCOCCNc1nc(N2CCN(C(=O)Cn3cc(CCO)nn3)CC2)nc(N2CCN(C(=O)Cn3cc(CCCN=C(N)N)nn3)CC2)n1` to `C#CCOCCOCCOCCNc1nc(N2CCN(C(=O)[C@H](CCCN=C(N)N)n3cc(C(N)[C@@H](C)CC)nn3)CC2)nc(N2CCN(C(=O)[C@H](CO)n3cc([C@@H](N)C(C)C)nn3)CC2)n1` (some centres not stated), the inhibition rises from -2.83% to -2.36%.

First: O=C(c1n[nH]c2c1CCC2)N1CCCC(Nc2cccc(F)c2)C1 (configuration not stated)
Second: Cn1c2ccccc2c2c(C(=O)N3CCN(c4ccc(F)cc4)CC3)cn(C3CCCC3)c(=O)c21
The inhibition of the first is higher: 5.08% for the first, -29.5% for the second.

Compared with `CCc1ccc(/C=C2\SC(N3CCOCC3)=NC2=O)cc1`, `CCOc1cc(/C=C2\SC(N3CCCCC3)=NC2=O)ccc1O` is lower in inhibition: -5.05% for the first, -6.5% for the second.

Going from `O=C(NCCCO)/C(=C\C=C\c1ccccc1)NC(=O)c1ccccc1Cl` to `O=C(Nc1cccc(Cl)c1N1CCOCC1)c1cccnc1`, the inhibition rises from -7.32% to -5.52%.

Going from `O=C1CSC(=S)N1c1ccc(Cl)c(Cl)c1` to `Cn1nc(C(C)(C)C)c(NC(=O)c2sccc2Cl)c1C(C)(C)C`, the inhibition rises from 4.82% to 8.72%.

Compared with `CC1CC(C)CN(C/C=C/c2ccccc2[N+](=O)[O-])C1` (configuration not stated), `O=C(Nc1cccc(Cl)c1N1CCOCC1)c1ccc2c(c1)OCCO2` is higher in inhibition: 11.3% for the first, 33.9% for the second.

`O=C(O)C1=NN(c2c(F)c(F)cc(F)c2F)C(=O)CC1` was tested, and the inhibition was -1.19%.
